Bioassay records as filed in PubChem BioAssay.
Sampled rows, rich in hits. Any-hit rate of the full collection: about 5.5%.
Gal4-VP16 FLuc: VP16 counterscreen qHTS for inhibitors of ROR gamma transcriptional activity. Drosophila S2 Gal4-VP16 UAS-luciferase, luminescence, 20 h. Potency, µM (top dose mostly 53.6 µM), for the others: at the top dose activity, negative = inhibition, usual class: inhibitors. 310,000 tested, 3.5% active. AID 2546, 2010;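 also: Gal4-VP16 expression switched on by copper sulfate through the metallothionein promoter; % is scaled to controls: 0 for no effect and ±100 for the full control effect; nearly all actives have a fitted effect of over 50% in size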
BCR signal inh: qHTS Assay to Find Inhibitors of Chronic Active B-Cell Receptor Signaling; ABC-DLBCL IkBa-CBG/CBR reporter, luminescence ratio, 4 h; Potency, µM (series often up to 46.1 µM), for inactives: at the top dose activity change, negative = inhibition, most hits filed as inhibitors; 340,000 tested, 0.05% active; active = well fitted inhibition curve with a large enough effect in the signal ratio, with a control signal flat, not every such curve was filed as active; inconclusive = small, poorly fitted or top-dose-only effect, or effect the other way, or a change in a side signal; the % refers to the signal ratio;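 also: plate controls were basal doxycycline-induced cells for no effect and cells given 10 µM MG132 for full effect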
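Compounds up to 46 uM were incubated four hours with TMD8 cells whose green CBG68 luciferase is fused to IkappaBalpha; red CBR luminescence normalised the signal, and concentration-effect curves were fitted to fusion, red and ratio data.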
Mito fusion act: qHTS Assay for Small Molecule Inhibitors of Mitochondrial Division or Activators of Mitochondrial Fusion. S. cerevisiae fusion-defective mutant growth rescue, CellTiterGlo 48 h. 320,000 tested, 0.23% active. Potency, µM (doses to about 46.1 µM), for inactives: top-dose growth rescue (activation), most hits filed as activators; also: % of control where 0% means no effect; nearly all actives have a fitted effect of over 45% in size
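S. cerevisiae fusion-defective temperature-sensitive mutants (e.g. fzo1-1, mgm1-5) grown 48 h at 37C in YPEG (ethanol/glycerol non-fermentable) medium with 23 nl compound per well; growth rescue read as CellTiterGlo luminescence.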
uPA generation: qHTS for Inhibitors of Cell Surface uPA Generation | cell surface uPA generation assay, qHTS | Potency, µM (highest dose often 38.3 µM), without a hit: at the highest dose activity change, negative = inhibition, most hits filed as inhibitors | 330,000 tested, 0.31% active; active = well fitted inhibition curve with a large enough effect; inconclusive = small, poorly fitted or top-dose-only effect; inactive = no such curve, though single readings can be large or run the other way; tested in mouse RAW 264.7 cells; also: % is scaled to controls: 0 for no effect and ±100 for the full control effect; nearly all actives have a fitted effect of over 55% in size
RORgamma inh: qHTS for inhibitors of ROR gamma transcriptional activity. Nuclear receptor ROR-gamma (Mus musculus), P51450. Drosophila S2 Gal4-RORgamma UAS-luciferase reporter, 20 h. Potency, µM (top dose mostly 53.6 µM), without a hit: at the highest dose activity change, negative = inhibition, hits mostly inhibitors. 310,000 tested, 5.4% active. AID 2551, 2010; also: % is scaled to controls: 0 for no effect and ±100 for the full control effect; nearly all actives have a fitted effect of over 60% in size
Target sequence (P51450 whole entry, looked up, the tested form may be a part): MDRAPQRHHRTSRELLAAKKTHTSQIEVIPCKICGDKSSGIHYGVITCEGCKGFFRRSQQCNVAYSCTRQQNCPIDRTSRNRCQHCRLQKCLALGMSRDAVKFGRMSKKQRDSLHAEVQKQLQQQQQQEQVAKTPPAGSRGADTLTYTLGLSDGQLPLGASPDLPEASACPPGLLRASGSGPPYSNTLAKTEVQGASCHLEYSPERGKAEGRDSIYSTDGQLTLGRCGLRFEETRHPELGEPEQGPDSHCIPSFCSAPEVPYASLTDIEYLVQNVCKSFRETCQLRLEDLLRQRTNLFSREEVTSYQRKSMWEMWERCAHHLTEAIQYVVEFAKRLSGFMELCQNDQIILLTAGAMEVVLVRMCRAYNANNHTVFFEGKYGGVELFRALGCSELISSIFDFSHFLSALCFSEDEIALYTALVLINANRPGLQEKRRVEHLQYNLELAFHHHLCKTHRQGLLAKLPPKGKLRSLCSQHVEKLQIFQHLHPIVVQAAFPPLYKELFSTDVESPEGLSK
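Drosophila Schneider cells stably carrying a metallothionein-driven Gal4 DBD–ROR gamma fusion and a UAS-Photinus luciferase reporter were exposed to compound for 1 hr, then induced with copper sulfate (700 uM final) for 20 hr at ambient temperature before luminescence reading.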
Integrin act MD: qHTS for Activators of Integrin-Mediated Alleviation for Muscular Dystrophy. alpha7betagal myoblasts, beta-gal FDG fluorescence, 48 h. Potency, µM (top dose mostly 38.3 µM), for the others: at the highest dose activation, most hits filed as activators. 350,000 tested, 0.064% active. AID 624291, 2012;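 also: 100% = response of the positive control SU9516; nearly all actives have a fitted effect of over 60% in size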
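alpha7betagal+/- myoblasts (passage 13, 250/well) treated 48 h at 37C with compounds at 1:260 dilution of DMSO stock. Lysed, then beta-galactosidase activity read as FDG fluorescence (ex 480/em 540) after 30 min, with pre-read for autofluorescence.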
* = called active by the depositor; ? = inconclusive; . = no result shown; [ ] = another dose, or the depositor's remark. Unless noted, calls follow the shape of the dose curve; as a rule, active = well fitted curve in the direction sought with a large enough effect; inconclusive = small, poorly fitted or top-dose-only effect, or another doubt; inactive = no such curve, though single readings can be large; an effect the other way counts as inactive or inconclusive. Potency is read from the fitted curve at half-maximal effect.

SMILES	Gal4-VP16 FLuc	BCR signal inh	Mito fusion act	uPA generation	RORgamma inh	Integrin act MD
C/C(N)=C(/C#N)C(=O)CSc1nc2ccccc2c(=O)n1Cc1ccc(F)cc1	3.5µM*	?	3%	9%	2.8µM*	27%
COc1ccc(SCCN2CCN(CCc3ccccc3)CCC2=O)cc1	?	.	.	.	10µM*	.
O=C(CCS(=O)(=O)Cc1ccccc1)Nc1ncc([N+](=O)[O-])s1	?	1%	-2%	-12%	7.9µM*	-55%
CCOC(=O)C1=C(Cc2ccc(OC)cc2)C(=O)c2ccccc2C1=O	?	?	4%	.	10µM*	-62%
CN(Cc1cn(C)nc1-c1ccc(Oc2ccccc2)cc1)Cc1cnc2ccccn12	?	-15%	-2%	-3%	10µM*	0%
NCCCn1c(C(=O)c2ccc(Cl)cc2)c2ccc([N+](=O)[O-])cc2[n+]1[O-]	.	?	8%	?	.	-32%
CC(=O)c1ccc(N=Nc2ccc(N(C)C)cc2)cc1	-12%	?	-7%	-3%	-2%	9%
CC[C@H](C)[C@H](NC(=O)[C@H](Cc1ccc(O)cc1)NC(=O)[C@@H](NC(=O)[C@H](CCCNC(=N)N)NC(=O)[C@@H](N)CC(=O)O)C(C)C)C(=O)N[C@@H](Cc1cnc[nH]1)C(=O)N1CCC[C@H]1C(=O)N[C@@H](Cc1ccccc1)C(=O)N[C@@H](Cc1cnc[nH]1)C(=O)N[C@@H](CC(C)C)C(=O)N[C@@H](CC(C)C)C(=O)N[C@H](C(=O)N[C@@H](Cc1ccc(O)cc1)C(=O)N[C@@H](CO)C(=O)O)C(C)C	-11%	.	.	.	13%	.
Oc1ccc2ccccc2c1N=Nc1ccccc1F	-5%	1%	1%	-11%	-17%	-15%
COC(=O)N/N=C(\C)c1cccc(C(F)(F)F)c1	-4%	0%	3%	-3%	11%	18%
COc1cccc(/C=N/NC(=O)c2ccc([N+](=O)[O-])cc2Cl)c1O	0.63µM*	?	0%	-12%	0.35µM*	-7%
O=C(N/N=C/c1cc([N+](=O)[O-])cc(Br)c1O)C12CC3CCC(CC(C3)C1)C2	4µM*	?	0%	-4%	5µM*	21%
Cc1cc(C(=O)N2CCN(c3ncccn3)CC2)c(C)o1	-1%[0.365 µM]	3%	-3%	.	22µM*	-24%
CN(CC(=O)Nc1ccc(N2CCOCC2)cc1)CC(=O)Nc1ccc(N2CCOCC2)cc1	-14%	-2%	0%	-3%	18%	0%
C/C(=N\NC(=O)c1ccc(C)cc1)c1c(C)[nH]n(-c2ccccc2)c1=O	1.6µM*	?	0%	?	1.3µM*	-4%
CCc1ccc(C(=O)/C=C/c2ccc([N+](=O)[O-])o2)cc1	8.9µM*	?	3%	-12%	?	-62%
CCN(CC)S(=O)(=O)c1ccc(Cl)c(C(=O)Nc2ccc(Cl)cc2[N+](=O)[O-])c1	?	-1%	11%	?	?	-1%
COc1ccc(/C=C/C(=O)Nc2ccc(OC)nc2)cc1	0%	0%	0%	-4%	2%	?
O=C1COCCN1	-2%	.	.	.	-13%	.
Cc1nn(-c2ccccc2)c(NC(=O)NS(=O)(=O)c2ccc(Cl)cc2)c1C#N	-7%	.	.	.	0%	.
CCOc1ccc(/C=N/O)cc1	8%	?	4%	2%	38%	24%
O=C(NC(NC(=S)Nc1c(Cl)cc(Cl)cc1Cl)C(Cl)(Cl)Cl)OCc1ccccc1 (stereo not given)	5.6µM*	?	1%	-7%	7.1µM*	-55%
NC1=NC(=O)C(Cc2ccc(Br)cc2)S1 (stereo not given)	-4%	-2%	1%	5%	-1%	?
CNC(=S)NNC(=O)COc1ccccc1C	10µM*	-3%	-1%	0%	7.1µM*	17%
COc1ccccc1C(=O)Nc1sc(C(=O)N2CCCC2)c(C)c1C#N	7.9µM*	?	-22%	-5%	4µM*	-1%
SMILES	Gal4-VP16 FLuc	BCR signal inh	Mito fusion act	uPA generation	RORgamma inh	Integrin act MD
CC(C)[C@@H](CC(=O)N[C@@H]1CCNC[C@H]1C(=O)N[C@H](CC(=O)N[C@@H](CCC(=O)O)CC(=O)O)Cc1ccccc1)NC(=O)C[C@H](CO)NC(=O)[C@@H]1CCCC[C@H]1N	-1%	.	.	.	-3%	.
NC(=S)Nc1cccc2cc3ccccc3cc12	-82%	1%	0%	-5%	13µM*	0%
Cc1cc(NC(=O)CN(C)S(=O)(=O)c2ccc(-c3ccc(=O)[nH]n3)s2)ccc1Br	?	-3%	-6%	10%	13µM*	3%
c1ccc(CN2CCC3CC2c2ccc(N4CCOCC4)cc23)cc1 (stereo not given)	.	.	.	.	.	16%
CCN1/C(=C/c2ccc3ccccc3[n+]2CC)C=Cc2ccccc21	2.8µM*	?	-8%	-17%	8.9µM*	?
COc1ccccc1NC(=S)NC1CCCCCCCCCCC1	?	5%	-1%	?	2.8µM*	?
COc1ccc(NC(=S)N=Nc2c(O)[nH]c3ccccc23)cc1	3.5µM*	?	14%	?	1.3µM*	-14%
CCc1n[nH]c(=S)n1/N=C/c1ccccn1	-3%	-4%	0%	0%	2%	6%
Nc1nc2c(F)c(F)c(F)cc2s1	-5%	0%	-1%	6%	-6%	2%
CCCCOc1ccc(S(=O)(=O)NNC(=O)c2cc3ccccc3o2)cc1	-30%	0%	11µM*	-2%	-4%[10 µM]	-5%
O=[N+]([O-])c1ccc(-c2ccc(/C=N/Nc3nc(N4CCCCC4)nc(N4CCCCC4)n3)o2)cc1	0%	?	4%	4%	-7%	7%
CCC1(c2ccccc2)NC(=O)N(CC(=O)Nc2ccc(S(N)(=O)=O)cc2)C1=O (stereo not given)	4%	1%	-3%	11%	9%	?
Cn1c2c(c(=O)n(C)c1=O)[C@@]1(C(=O)Nc3ccccc31)C(C#N)=C(N)O2	?	?	-7%	-3%	20µM*	-44%
CCOC(=O)c1nnc(-c2ccccc2)nc1Oc1ccccc1Cl	5µM*	?	3%	-10%	4.5µM*	12%
Cc1ccc(-c2nc(-c3ccccc3)no2)cc1	13µM*	?	4%	7%	10µM*	19%
CC(C)NC(=O)N1CC2(CCN(S(=O)(=O)c3ccccc3)CC2)C1	-5%	.	.	.	-14%	.
CSc1ccc(C2=C/C(=C3/SC(=S)NC3=O)c3ccccc3O2)cc1	.	.	.	3%	.	-12%
Cc1ccccc1OCC1CO1 (stereo not given)	-14%	.	.	.	-4%	.
Cc1ccsc1/C=N/Nc1ncc(Cl)cc1Cl	5µM*	?	-15%	-10%	7.1µM*	-16%
COc1cccc(/C=C2\SC(=S)N(CCC(=O)NNC(=O)c3ccccc3OC)C2=O)c1	-16%	?	14%	-1%	?	0%
CC1(C)CC(=O)C2=C(C1)N(c1ccc(F)cc1)C(=O)C2(NC(=O)c1ccccc1F)C(F)(F)F (stereo not given)	2%	-3%	10%	2%	-1%	10%
O=C(N/N=C/c1ccc(O)c([N+](=O)[O-])c1)c1ccncc1	-5%	5%	-1%	-6%	12%	?
COc1ccc(C(=O)CC(=O)C(=O)Nc2ccc(C)c(C)c2)cc1	?	-2%	8%	-2%	13µM*	-9%
CC(C)Cc1cc(C(=O)N2CCC(N3CCC(C(=O)NC4CC4)CC3)CC2)n[nH]1	-10%	?	6%	3%	3%	25%
